The source of these data is PubChem BioAssay (NCI).

Compounds without any hit were thinned out: in the full panel of roughly 83,000, 20% have a hit.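 Cells were grown in 96-well plates and exposed to the test compound at a single concentration for 48 hours; results are reported as percent growth, with values below 10 considered active.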 Values without a mark were called inactive. Activity calls are given as the source filed them.

Holding throughout (experiment): NCI-60 one-dose screen, 48 h (100 = growth as untreated, 0 = no growth, -100 = all killed)
What all share (conditions): 10 µM unless noted

Assay [1] deals with RPMI-8226 leukemia.
The test system of assay [2] is OVCAR-8 ovarian.
In assay [3] the test system is OVCAR-5 ovarian.
For assay [4], the system named is OVCAR-4 ovarian.
For assay [5], the system named is SK-OV-3 ovarian.
The subject of assay [6] is IGROV1 ovarian.
The subject of assay [7] is OVCAR-3 ovarian.
For assay [8], the system named is HS 578T breast.
For assay [9], the system named is NCI/ADR-RES ovarian.
Assay [10] has as its system T-47D breast.

For `Nc1ccc(C(=O)Nc2cccc(C(=O)Nc3ccc4c(O)c(N=Nc5ccc(N=Nc6ccc(S(=O)(=O)O)cc6)cc5)c(S(=O)(=O)O)cc4c3)c2)cc1`, the growth in assay [1] is 103%; in assay [2] it was 110%; in assay [3], 106%; in [4] it was 101%; in [5] it was 101%; in assay [6], 102%. The growth in [7] is 107%; in [8], 106%; in assay [9], 99.2%; in [10] it was 108%.

Regarding `c1ccc(Sc2ncccn2)nc1`, the growth in assay [1] was 65.6%; in assay [2], 100%; in assay [3] it was 101%; in assay [4] it was 98.1%; in assay [5] it was 99.4%; in assay [6] it was 108%. Further, the growth in assay [7] was 102%; in assay [8], 94%; in assay [9], 96.4%; in assay [10] it was 99.4%.

Consider `O=[N+]([O-])c1ccc(Oc2ccc(-c3ccccc3)cc2)cc1`, for which the growth is 75.2% in assay [1]; 92.1% in assay [2]; 99.2% in [3]; 69.6% in assay [4]; 92.6% in [5]; 85.3% in assay [6]. The growth in assay [7] is 99.3%; in [8], 93.2%; in assay [9], 91.8%; in assay [10], 60.6%.

Take `COc1ccc(C2=NN(c3ccc(S(N)(=O)=O)cc3)C(c3ccc(Cl)cc3)C2)c(O)c1` (stereo not given): the growth was 4.28% (active) in assay [1]; 54.6% in assay [2]; 78.3% in [3]; 50.5% in assay [4]; 85.3% in assay [5]; 50.1% in assay [6]. The growth in assay [7] is 58.6%; in [8], 70.5%; in [9], 52.5%; in assay [10], 33.8%.

Turning to `CCc1n(Cc2ccc3ccccc3c2)c2ccccc2[n+]1Cc1ccc2ccccc2c1`, the growth in assay [1] is 13.5%; in assay [2], 55.1%; in assay [3] it was 75.7%; in [4] it was 18.3%; in assay [5], 83%; in [6], 45.8%. The growth in [7] is 34.3%; in [8], 82.7%; in assay [9] it was 105%; in assay [10] it was 25.4%.

For `OCCNc1nc(NCCO)nc(Nc2ccc(C3=NN(c4cc(Cl)cc(Cl)c4)C(c4ccccc4)C3)cc2)n1` (stereo not given), the growth in assay [1] was 30.9%; in assay [2], 48.9%; in assay [3] it was 85.8%; in assay [4] it was 57.7%; in assay [5], 94.5%; in [6] it was 57.5%. Moreover, the growth in [7] is 26.2%; in assay [8], 62.9%; in assay [9], 57.2%; in [10], 63.6%.

As to `COc1cc2nc3c(=O)n(-c4ccc(C#N)cc4)cnn3c(=O)c2cc1OC`, the growth in assay [1] was 115%; in assay [2] it was 108%; in assay [3], 93.4%; in assay [4], 97%; in assay [5], 101%; in assay [6], 103%. The growth in [7] was 92.9%; in [8], 90.8%; in [9] it was 100%; in [10] it was 100%.

Take `COc1ccc2oc(=O)cc(-c3nc4ccc(N)cc4[nH]3)c2c1`: the growth was 83.4% in [1]; 89.9% in assay [2]; 92.6% in assay [3]; 95.8% in assay [4]; 77.5% in assay [5]; 76.7% in assay [6]. Further, the growth in assay [7] is 86.2%; in [8], 81.5%; in [9] it was 88%; in assay [10], 51.8%.

As to `CCCCC1=c2c([nH]c3ccc(OC)cc23)=NC2C=CC=NC12` (stereo not given), the growth in assay [1] was 56.8%; in assay [2], 101%; in [3] it was 106%; in assay [4] it was 80.3%; in [5], 113%; in assay [6], 69.9%. Moreover, the growth in assay [7] is 114%; in [8], 92.3%; in [9], 96.6%; in assay [10], 38.8%.

As for `Nc1ccc(C2=NN(C(=O)c3cc(-c4ccc(Cl)cc4)nc4ccccc34)C(c3ccc(Cl)cc3)C2)cc1` (stereo not given), the growth in assay [1] is 10.4%; in assay [2] it was 32.1%; in [3], 81.3%; in assay [4], 72.4%; in [5], 31.7%; in [6], 49.2%. Moreover, the growth in assay [7] is 8.07% (active); in assay [8] it was 41.8%; in [9], 12.4%; in assay [10], 38%.

Consider `CC(C)CSc1nc(Nc2ccccc2)c(C#N)c(-c2ccc(F)cc2)n1`, for which the growth in [1] is 21.6%; in assay [2], 29.4%; in [3], 40.8%; in assay [4], -81.3% (active); in [5], 46.8%; in assay [6] it was 1.71% (active). In addition, the growth in [7] was -33.2% (active); in [8], 14.6%; in assay [9], 41.1%; in assay [10] it was 29.1%.

Turning to `C=C1C(=O)O[C@H]2[C@H]1CC/C(COC(=O)CCC(=O)OC/C1=C/CC[C@@]3(C)O[C@H]3[C@H]3OC(=O)C(=C)[C@@H]3CC1)=C\CC[C@@]1(C)O[C@@H]21`, the growth is -0.781% (active) in [1]; 32.8% in [2]; 94.6% in [3]; 47.3% in assay [4]; 84.9% in assay [5]; 11.5% in assay [6]. Also, the growth in assay [7] is -11% (active); in [8], 79.6%; in [9], 89.8%; in assay [10], 19.7%.
